# Source: PubChem BioAssay (NCI)
# About 83,000 compounds went through this panel and 20% of them were active in at least one assay; those are over-represented in the sample as a whole.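 Single-dose data. Exposure time 48 hours. Values below 10 considered active.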 Activity calls are given as the source filed them.
# System: EKVX NSCLC
# Assay: NCI-60 one-dose screen, 48 h (100 = growth as untreated, 0 = no growth, -100 = all killed)
# Details: 10 µM unless noted
row,Structure (SMILES),growth
1,CCCCc1n(Cc2ccc3ccccc3n2)cc[n+]1Cc1ccc2ccccc2n1,50.9% (inactive)
2,COc1ccc(/C=C(/C(=O)N2CCN(c3ccccc3)CC2)c2cc(OC)c(OC)c(OC)c2)cc1O,41% (inactive)
3,CCOC(=O)C1=C(C)NC(SCc2nnc(-c3ccc(Cl)cc3)o2)=NC1c1ccc(Br)cc1 (stereo not given),71.3% (inactive)
4,CN(C)CCOc1nc2c3cccnc3cc(-c3cccc(Cl)c3)c2c2ncccc12,34.3% (inactive)
5,O=C1/C(=C\c2cccn2Cc2ccc(Cl)cc2)c2ccccc2N1c1c(Cl)cccc1Cl,62.2% (inactive)
6,COc1ccc(/C(=C\c2cc(OC)c(OC)c(OC)c2)C(=O)N2CCNCC2)cc1,105% (inactive)
7,O=C(CCc1nc2sc3c(c2c(=O)[nH]1)CCC3)NCc1cn(-c2ccccc2)nc1-c1ccccc1,92% (inactive)
8,Nc1nc2c(c3ncccc13)C(c1ccccc1)Cc1ncccc1-2 (stereo not given),78.8% (inactive)
9,O=C1/C(=C\c2cccn2C(=O)c2ccccc2)c2ccccc2N1c1c(Cl)cccc1Cl,80.5% (inactive)
10,CCSc1ccc([C@@H]2[C@@H](O)C(=O)N2c2cc(OC)c(OC)c(OC)c2)cc1,52.3% (inactive)
11,N#Cc1c(N)n(C2OC(CO)C(O)C2O)c2ncnc(N)c12 (stereo not given),-20.3% (active)
12,CCOC(=O)C1=C(C)NC(SCc2nnc(-c3ccc(Cl)cc3)o2)=NC1c1ccc(Cl)cc1 (stereo not given),80.2% (inactive)
13,CCCc1n(Cc2ccc3ccccc3n2)cc[n+]1Cc1ccc2ccccc2n1,58.1% (inactive)
14,O=c1[nH]cnc2nc[nH]c12,81.6% (inactive)
15,CN(C)CCOc1nc2c3ccncc3cc(-c3cccc(Cl)c3)c2c2cnccc12,37.4% (inactive)
